Laboratory results reported in PubChem BioAssay AID1159580 (chemical genetic matrix, 2015).
Where “and” joins values, the source holds several entries; their conditions need not be identical. Equal values may be shown once. Hit rate of the full screen: of about 5,500 compounds, about 2,000 (36%) were called active. Another 18% or so got no clear call; they are omitted. No stated cut-off is given here; in the data, active means normalized growth mostly below about 0.91 (no sharp cut-off); inconclusive means no clear call, values can overlap the other calls; inactive means mostly above about 0.92. This is one part of the list.

Test: chemical genetic growth profiling, strain panel (AID 1159580);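 further: tested at 20 µM; growth read once vehicle control cultures reached saturation at 30 °C; 1 = growth at the plate median or of vehicle wells; lower values mean less growth of the strain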
Details: S. cerevisiae deletion strains, growth OD

Measured: normalized growth

COC(=O)[C@H]1[C@H]2C[C@H]3c4[nH]c5cc(OC)ccc5c4CCN3C[C@H]2C[C@@H](OC(=O)c2cc(OC)c(OC)c(OC)c2)[C@@H]1OC
inactive: locus YAL021C, strain ccr4, active compounds read low 0.989 | locus YAL026C, strain drs2, active compounds read low 1.02 | locus YAL030W, strain snc1, active compounds read low 1.01 | locus YBL061C, strain skt5, active compounds read low 1.02 | locus YBR009C, strain hhf1, active compounds read low 0.996 | locus YBR021W, strain FUR4, active compounds read low 0.998 | locus YBR023C, strain chs3, active compounds read low 1.01 | locus YBR171W, strain sec66, active compounds read low 1.02 | locus YBR229C, strain ROT2, active compounds read low 1 | locus YBR231C, strain swc5, active compounds read low 1.01 | locus YBR279W, strain paf1, active compounds read low 1.01 | locus YCL011C, strain gbp2, active compounds read low 1.01 | locus YCL016C, strain dcc1, active compounds read low 1.01 | locus YCL029C, strain bik1, active compounds read low 0.971 | locus YCL061C, strain MRC1, active compounds read low 1.01 | locus YCL069W, strain vba3, active compounds read low 1.01 | locus YCR088W, strain abp1, active compounds read low 1.01 | locus YDL005C, strain med2, active compounds read low 1.01 | locus YDL035C, strain GPR1, active compounds read low 1.05 | locus YDL040C, strain nat1, active compounds read low 1.01 | locus YDL074C, strain BRE1, active compounds read low 0.976 | locus YDL101C, strain DUN1, active compounds read low 0.986 | locus YDL185W, strain tfp1, active compounds read low 0.966 | locus YDL192W, strain arf1, active compounds read low 1.02 | locus YDR001C, strain nth1, active compounds read low 1.01 | locus YDR069C, strain doa4, active compounds read low 1 | locus YDR101C, strain arx1, active compounds read low 0.977 | locus YDR137W, strain rgp1, active compounds read low 1.03 | locus YDR159W, strain sac3, active compounds read low 1.02 | locus YDR162C, strain NBP2, active compounds read low 1.02 | locus YDR195W, strain ref2 1 | locus YDR297W, strain sur2, active compounds read low 1.01 | locus YDR318W, strain mcm21, active compounds read low 0.992 | locus YDR334W, strain swr1, active compounds read low 1.02 | locus YDR335W, strain msn5, active compounds read low 1.02 | locus YDR388W, active compounds read low 0.983 | locus YDR392W, strain spt3, active compounds read low 0.925 | locus YDR502C, strain sam2, active compounds read low 0.929 | locus YEL003W, strain gim4, active compounds read low 1.02 | locus YEL037C, strain rad23, active compounds read low 1.02 | locus YEL061C, strain CIN8 (second series), active compounds read low 1.01 | locus YEL061C, strain CIN8, active compounds read low 1 | locus YER015W, strain faa2, active compounds read low 1 | locus YER016W, strain bim1, active compounds read low 1.01 | locus YER110C, active compounds read low 0.975 | locus YER111C, strain swi4, active compounds read low 1.01 | locus YER155C, strain BEM2 (second series), active compounds read low 0.975 | locus YER155C, strain BEM2, active compounds read low 1 | locus YER167W, strain BCK2, active compounds read low 1.01 | locus YFR010W, strain ubp6, active compounds read low 1.01 | locus YGL078C, strain dbp3, active compounds read low 1.02 | locus YGL086W, strain mad1, active compounds read low 0.999 | locus YGL167C, strain pmr1, active compounds read low 1.02 | locus YGL173C, strain kem1, active compounds read low 1.02 | locus YGL227W, strain vid30, active compounds read low 1.01 | locus YGL240W, strain doc1, active compounds read low 0.997 | locus YGL248W, strain PDE1, active compounds read low 0.987 | locus YGL253W, strain hxk2, active compounds read low 1.02 | locus YGR135W, strain pre9, active compounds read low 1 | locus YGR252W, strain gcn5, active compounds read low 1.06 | locus YHR013C, strain ard1, active compounds read low 0.995 | locus YHR027C, strain rpn1, active compounds read low 1.02 | locus YHR030C, strain SLT2, active compounds read low 1.01 and 0.978 | locus YHR079C, strain IRE1 (second series), active compounds read low 0.982 | locus YHR079C, strain IRE1, active compounds read low 0.968 | locus YHR094C, strain hxt1, active compounds read low 0.993 | locus YHR129C, strain ARP1, active compounds read low 1 | locus YHR142W, strain chs7, active compounds read low 1.01 | locus YHR200W, strain rpn10, active compounds read low 0.992 | locus YIL066C, strain RNR3, active compounds read low 1.01 | locus YIL073C, strain SPO22, active compounds read low 0.923 | locus YIL125W, strain kgd1, active compounds read low 1.02 | locus YIR030C, strain dcg1, active compounds read low 0.994 | locus YJL092W, strain hpr5, active compounds read low 1.01 | locus YJL095W, strain BCK1 (second series), active compounds read low 1.01 | locus YJL095W, strain BCK1, active compounds read low 0.958 and 0.964 | locus YJL115W, strain asf1, active compounds read low 1.01 | locus YJL129C, strain trk1, active compounds read low 1 | locus YJL134W, strain LCB3, active compounds read low 0.996 | locus YJL154C, strain vps35, active compounds read low 1 | locus YJL164C, strain tpk1, active compounds read low 1 | locus YJL166W, strain qcr8, active compounds read low 0.987 | locus YJL168C, strain set2, active compounds read low 0.991 | locus YJL187C, strain SWE1 (second series), active compounds read low 0.979 | locus YJL187C, strain SWE1, active compounds read low 1.01 | locus YJR043C, strain POL32, active compounds read low 1.07 | locus YJR066W, strain TOR1, active compounds read low 0.92 | locus YJR075W, strain HOC1, active compounds read low 0.982
